# RGS12 GoLoco inh: blocks human Gai1 binding to RGS12 GoLoco peptide, red readout | P63096 | Gai1:RGS12 GoLoco peptide FP, rhodamine, 10 min | Potency, µM (doses to about 61.6 µM), without a hit: at the highest dose activity, negative = inhibition, hits mostly inhibitors | 230,000 tested, 0.44% active | AID 880; active means well fitted inhibition curve with a large enough effect, not every such curve was filed as active; inactive means no such curve, though single readings can be large or run the other way; further: potency means the concentration at half of the fitted maximal effect; on the % scale 0 is the no-effect control and ±100 the full control effect; nearly all actives have a fitted effect of over 30% in size
# Target sequence (P63096 whole entry, looked up): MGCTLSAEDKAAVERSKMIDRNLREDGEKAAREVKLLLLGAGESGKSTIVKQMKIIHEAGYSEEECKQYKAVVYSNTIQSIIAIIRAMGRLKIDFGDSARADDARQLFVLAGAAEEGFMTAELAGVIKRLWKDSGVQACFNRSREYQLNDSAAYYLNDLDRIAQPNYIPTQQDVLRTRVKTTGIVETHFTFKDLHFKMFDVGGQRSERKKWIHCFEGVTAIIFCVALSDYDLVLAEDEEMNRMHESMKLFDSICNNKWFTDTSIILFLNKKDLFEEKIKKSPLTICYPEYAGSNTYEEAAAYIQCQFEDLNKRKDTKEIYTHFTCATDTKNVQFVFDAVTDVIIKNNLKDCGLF
# PNC assembly inh: inhibitors of perinucleolar compartment assembly. 140,000 tested, 3.1% active. activity change (PNC), negative = inhibition, % at 10 µM. PC3M PTB-GFP, PNC prevalence imaging, 16 h; stronger effect = lower value. AID 2417;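 active means readout at or below -70, meaning at least 70% loss of cells showing the perinucleolar compartment, a nuclear body marking cancer cells; inconclusive means readout between -30 and a set limit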;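 further: plate controls were DMSO wells for no effect and camptothecin positive control wells for full effect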
#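 PC3M cells stably expressing PTB-GFP, 750–1000 cells/well, treated 16 h at 37 °C with compound (23 nl of library stock), in duplicate. After paraformaldehyde fixation and Hoechst stain, imaged at 20x; PNC prevalence scored by image analysis.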
# HttQ103 aggreg: inhibitors of mutant huntingtin aggregate formation in PC12 cells. AID 1688. Potency, µM (titrated, usually from 46.1 µM), for inactives: at the top dose activity change, negative = inhibition, hits mostly inhibitors. PC12 HttQ103-GFP aggregates, Acumen cytometry, 40 h. 220,000 tested, 1.1% active; active means well fitted curve in the direction sought with a large enough effect; inconclusive means small, poorly fitted or top-dose-only effect, or another doubt; inactive means no such curve, though single readings can be large; an effect the other way counts as inactive or inconclusive; further: potency means the concentration at half of the fitted maximal effect; on the % scale 0 is the no-effect control and ±100 the full control effect; nearly all actives have a fitted effect of over 60% in size
#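 Multiplexed with ATP-based cell death, this channel scores GFP aggregates in PC12 cells expressing inducible HTTex1-Q103-GFP. Induction used 100 nM tebufenozide; compounds were tested in concentration series.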
# ALDH1A1 block: inhibitors of human aldehyde dehydrogenase 1A1 | Purified ALDH1A1, NADH fluorescence, propionaldehyde substrate | Potency, µM (titrated, usually from 75.3 µM), inactives show top-dose activity, negative = inhibition, most hits filed as inhibitors | 220,000 tested, 7.3% active | P00352;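 further: potency means the concentration at half of the fitted maximal effect; plate controls were no enzyme wells and a reference inhibitor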
# HTT ATP protect: Huntington cell model cytoprotection by ATP luminescence; PC12 HTT-Q103 induced, cytoprotection, ATP luminescence, 40 h; Potency, µM (series often up to 56.4 µM), for inactives: cytoprotection (ATP increase), actives largely listed as activators; 230,000 tested, 0.14% active; AID 1471; active means well fitted curve in the direction sought with a large enough effect; inconclusive means small, poorly fitted or top-dose-only effect, or another doubt; inactive means no such curve, though single readings can be large; an effect the other way counts as inactive or inconclusive; further: potency means the concentration at half of the fitted maximal effect; % of control where 0% means no effect; nearly all actives have a fitted effect of over 45% in size
#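 Compounds added alongside 100 nM tebufenozide, which induces toxic Q103 huntingtin exon 1-GFP in stable PC12 cells; surviving cells quantified by luminescent ATP measurement. Medium: phenol red-free DMEM, 5% equine and 5% calf serum.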
# HPGD inh: blocks human HPGD enzyme activity. P15428. purified HPGD, NADH fluorescence kinetic, PGE2 substrate. Potency, µM, for inactives: at the highest dose activity change, negative = inhibition, hits mostly inhibitors. 150,000 tested, 4.3% active; further: potency means the concentration at half of the fitted maximal effect; on the % scale 0 is the no-effect control and ±100 the full control effect
# Target sequence (P15428 whole entry, looked up): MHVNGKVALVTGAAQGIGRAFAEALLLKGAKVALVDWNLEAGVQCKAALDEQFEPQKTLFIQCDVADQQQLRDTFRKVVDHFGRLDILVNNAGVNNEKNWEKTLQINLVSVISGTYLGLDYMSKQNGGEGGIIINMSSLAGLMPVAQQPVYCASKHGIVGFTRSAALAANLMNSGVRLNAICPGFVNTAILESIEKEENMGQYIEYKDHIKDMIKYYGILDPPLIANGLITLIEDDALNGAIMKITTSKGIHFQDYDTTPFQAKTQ
#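 20 nM HPGD preincubated 15 min at room temperature with compound in 50 mM Tris-HCl pH 8, 0.01% Tween 20. Started with 1 mM NAD+ and 30 uM prostaglandin E2; NADH fluorescence (360/450 nm) read 5 times over 30-s intervals, last minus first.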
# * hit, by the source's call; ? = inconclusive; · = no result given; [ ] = another dose, or the depositor's remark. An excerpt weighted towards active compounds, which were near 11% of everything screened. Unless noted, the call rests on the fitted dose curve; in most records, active means well fitted inhibition curve with a large enough effect (not every such curve was filed as active); inconclusive means small, poorly fitted or top-dose-only effect, or another doubt; inactive means no such curve, though single readings can be large or run the other way.
SMILES,RGS12 GoLoco inh,PNC assembly inh,HttQ103 aggreg,ALDH1A1 block,HTT ATP protect,HPGD inh
CSCSC1=C(C#N)C(c2ccccc2Cl)C(C(C)=O)=C(C)N1 (stereo not drawn),1.7%,?,-26.2%,25.1µM*,2.9%,?
Cc1ccc(S(=O)(=O)N(C)c2ccccc2C(=O)NC2CCCC2)cc1,7.6%,-6.0,17.2%,3.0%,6.4%[0.074 µM],-5.6%
CCOc1cc(C(=O)NC(=S)Nn2cnnc2)cc(OCC)c1OCC,6.0%,·,4.3%,11.2µM*,-27.8%,·
CCNc1ncc2nc(-c3cccs3)c(=O)n(CCc3ccccc3)c2n1,-11.6%,·,·,-1.3%,1.41µM*,·
Cc1ccc(NC(=S)N2CCC(c3ccc(C)cc3)C2)cc1 (stereo not drawn),-7.5%,·,·,28.2µM*,-20.3%,·
CC1(C)Cc2nc3oc4c(NCCCN5CCOCC5)ncnc4c3cc2CO1,-0.7%,·,0.6%[9.22 µM],?,9.9%[10 µM],·
O=C(COC(=O)c1cccc(C(F)(F)F)c1)NCc1ccc(Cl)cc1,3.1%,-11.1,14.3%,16.8%,19.8%[10 µM],14.1µM*
COc1ccc(Nc2nc(-c3sc(N)nc3C)cs2)cc1,79.7%,?,30.3%,7.08µM*,0.3%[10 µM],-23.0%
O=C(O)/C=C1\CCCc2ccccc2[C@H]1O,-6.3%,·,·,4.6%,-18.6%,-10.5%
CCN(CC)S(=O)(=O)c1ccc(OC)c(NC(=O)c2cccs2)c1,5.9%,·,-14.3%[9.22 µM],?,0.2%[10 µM],·
O=C(c1ccc2c(c1)OCO2)C1CCCN(C2CCN(CCc3ccccc3)CC2)C1 (stereo not drawn),2.2%,·,-19.3%[9.22 µM],-6.1%,-19.5%[10 µM],·
Cc1ccc(/C=[N+](\[O-])c2ccc(N(C)C)cc2)c2nsnc12,6.2%,·,11.2µM*,1.12µM*,-161.7%,·
COc1ccc2c(C)cc(SCC(=O)N(C)C3CCS(=O)(=O)C3)nc2c1 (stereo not drawn),52.5%,·,14.3%,?,-44.5%,·
COC(=O)c1c(NC(=O)COC(=O)[C@@H](NS(=O)(=O)c2ccc(C)cc2)C(C)C)sc2c1CCC2,8.3%,-17.9,-0.2%,?,-3.1%[0.074 µM],?
O.O.O.O.O.O.O.O=S(=O)([O-])[O-].[Co+2],2.7%,·,28.7%,?,-10.8%,-1.9%
O=c1c(CCc2ccccc2)nc2cnc(N3CCOCC3)nc2n1CCc1ccccc1,16.1%,·,·,?,-9.6%,·
COC(=O)NC(/C(C(=O)OC)=C(\C)NCc1ccccc1)c1ccc(Cl)cc1 (stereo not drawn),·,·,·,-2.2%[13.5 µM],-16.3%[10 µM],·
Cc1cc(C)c(C)c(S(=O)(=O)N2CCN(c3ccc(O)cc3)CC2)c1C,-0.2%,·,?,22.4µM*,-38.0%,·
COc1nccnc1NS(=O)(=O)c1ccc(NC(=S)NC(=O)c2ccc(F)cc2)cc1,-5.6%,?,5.6%,14.1µM*,21.6%[10 µM],-11.2%
CC12C=C(/C=C/c3ccc(Br)cc3)C(C)(C1)[C@H](c1ccc(Br)cc1)CC2=O (stereo partly drawn),8.0%,·,·,1.8%,?,-3.9%
CCN(CC(=O)Nc1c(C(=O)OC)[nH]c2ccc(C)cc12)c1ccc2c(c1)OCO2,·,-119.5*,?,14.1µM*,-40.1%,·
NCCC[C@@H](CC(=O)N[C@@H]1CCNC[C@H]1C(=O)N[C@H](CC(=O)N[C@@H](CCC(=O)O)CC(=O)O)Cc1c[nH]c2ccccc12)NC(=O)C[C@H](Cc1ccccc1)NC(=O)[C@@H]1CNCC[C@H]1N,-11.0%,·,·,-2.2%,-15.5%[1.9 µM],-7.9%
COc1cc(NC(=S)N2CCCCC2C)cc(OC)c1OC (stereo not drawn),4.9%,·,19.5%[9.22 µM],14.7%,-11.3%[1.9 µM],·
O=C(CSc1ccc(Cl)cc1)c1ccco1,63.5%,-12.5,?,12.6µM*,29.1%,25.1µM*
COc1cccc(-c2ccc3ncnc(NCCN4CCOCC4)c3c2)c1,8.5%,·,·,?,-162.3%,·
SMILES,RGS12 GoLoco inh,PNC assembly inh,HttQ103 aggreg,ALDH1A1 block,HTT ATP protect,HPGD inh
C[C@@H]1O[C@H]2C3=C(C(=O)[C@H]4O[C@@H]4[C@H]3O)[C@@H]1[C@@H]1[C@@H](C)OC=C3[C@H](O)[C@H]4O[C@@H]4/C(=N\OCc4ccccc4)[C@]312,·,·,·,5.1%[13.5 µM],17.5%[10 µM],·
Cc1cc(C(=O)N/N=C/C=C/c2ccccc2[N+](=O)[O-])c(C)o1,3.2%,·,-32.5%,5.62µM*,-42.9%,·
CCNc1ncc2nc(-c3cccs3)c(=O)n(-c3ccccc3)c2n1,66.3%,·,·,?,5.0%,·
Cc1cc(NC(=O)CCN2CCC(C(N)=O)CC2)ccc1Br,4.6%,?,-5.2%,?,5.2%,-5.1%
CCN1CCCC1Cn1c(-c2ccccc2)nc2c(N(CCOC)CCOC)nc(C)nc21 (stereo not drawn),8.4%,·,·,?,2.6%,-24.5%
O=C(CCCCl)NC1=NN(c2ccccc2)C(=O)C1,0.8%,-24.8,0.6%,8.91µM*,17.1%[1.9 µM],-5.3%
Cn1nc(-c2ccccc2)c(CN2CCN(c3ncccn3)CC2)c1Cl,-10.6%,·,1.1%,0.9%,-29.6%,·
CC(=O)C1=C(C)NC(SCC(=O)c2ccc(F)cc2)=C(C#N)C1c1ccco1 (stereo not drawn),-1.3%,-19.3,-7.2%,12.6µM*,-20.3%,25.1µM*
Cc1cc(/C=N/n2cnnc2)c(C)n1-c1cc(Cl)ccc1Cl,18.8%,-10.9,-17.9%,22.4µM*,2.7%,-24.3%
O=C(Nc1ccc([N+](=O)[O-])cc1)c1cc2ccccc2nc1Cl,1.2%,·,-13.5%[9.22 µM],·,-4.4%[10 µM],·
CN1CCc2c(n(CC(O)CN3C(=O)c4ccccc4S3(=O)=O)c3ccccc23)C1=O (stereo not drawn),10.4%,-3.0,8.3%,10µM*,-0.7%[10 µM],-1.4%
CCN(CC)S(=O)(=O)c1ccc(NC(=O)COC(=O)CCc2cc(OC)c(OC)c(OC)c2)cc1,-0.7%,23.3,12.2%,2.51µM*,2.8%[1.9 µM],-4.5%
CCCCCC[C@@H](O)C/C=C\CCCCCCCC(=O)O,4.0%,·,20.0%,-0.6%,18.2%,-10.8%
CC1CCC(C(C)C)C(OCC(O)C[N+]2(C)CCCCC2)C1 (stereo not drawn),5.8%,·,8.6%[9.22 µM],9.5%,18.4%[10 µM],·
N#Cc1cccc(-c2nc3cnc(N4CCOCC4)nc3n(C[C@H]3CCCO3)c2=O)c1,6.7%,·,·,?,13.1%,·
COc1ccc(/C=N/n2c(-c3ccco3)nc3ccccc3c2=O)cc1,9.3%,-100.0*,-4.2%,10.1%,6.5%[10 µM],-15.4%
COC(=O)c1sc(NC(=O)CC(C)C)c(C(=O)OC)c1C,-1.1%,26.9,-31.3%,?,-26.3%[10 µM],-21.5%
C/C(=N\NC(=S)NC1CCCCC1)c1ccc(O)cc1,9.4%,·,-18.7%,14.1µM*,-30.0%,·

# Bioassay records (PubChem BioAssay)
